Bioassay records: PubChem BioAssay, National Center for Advancing Translational Sciences (NCATS)
In the library only some 9.5% were active in any assay of this set; here they are far more common.
Tau fibril FP – tau fibrillization inhibition (FP). P10636. K18 P301L tau heparin fibrillization, Alexa594 FP, 6 h. Potency, µM (top dose mostly 57.7 µM), for inactives: top-dose activity, negative = inhibition, most hits filed as inhibitors. 280,000 tested, 0.39% active. AID 1468; note: nearly all actives have a fitted effect of over 55% in size
Target sequence (P10636 561-689 P618L limits assumed): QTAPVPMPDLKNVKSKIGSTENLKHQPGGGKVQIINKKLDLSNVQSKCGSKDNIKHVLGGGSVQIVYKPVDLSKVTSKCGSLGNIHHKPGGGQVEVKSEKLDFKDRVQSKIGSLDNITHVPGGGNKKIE
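Quantitative HTS format: compounds meet 15 uM recombinant K18 P301L tau and Alexa 594-tau tracer in 100 mM sodium acetate pH 7; 20 uM heparin triggers fibrillization at 37 C over 6 hr; FP gives the signal.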
ALDH1A1 block – ALDH1A1 (human) enzyme inhibition; Purified ALDH1A1, NADH fluorescence, propionaldehyde substrate; Potency, µM (top dose mostly 75.3 µM), inactives show at the top dose activity, negative = inhibition, actives largely listed as inhibitors; 220,000 tested, 7.3% active; active = well fitted inhibition curve with a large enough effect, not every such curve was filed as active; inconclusive = small, poorly fitted or top-dose-only effect, or another doubt; inactive = no such curve, though single readings can be large or run the other way;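 note: plate controls were no enzyme wells and a reference inhibitor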
Target sequence (P00352 whole entry, looked up): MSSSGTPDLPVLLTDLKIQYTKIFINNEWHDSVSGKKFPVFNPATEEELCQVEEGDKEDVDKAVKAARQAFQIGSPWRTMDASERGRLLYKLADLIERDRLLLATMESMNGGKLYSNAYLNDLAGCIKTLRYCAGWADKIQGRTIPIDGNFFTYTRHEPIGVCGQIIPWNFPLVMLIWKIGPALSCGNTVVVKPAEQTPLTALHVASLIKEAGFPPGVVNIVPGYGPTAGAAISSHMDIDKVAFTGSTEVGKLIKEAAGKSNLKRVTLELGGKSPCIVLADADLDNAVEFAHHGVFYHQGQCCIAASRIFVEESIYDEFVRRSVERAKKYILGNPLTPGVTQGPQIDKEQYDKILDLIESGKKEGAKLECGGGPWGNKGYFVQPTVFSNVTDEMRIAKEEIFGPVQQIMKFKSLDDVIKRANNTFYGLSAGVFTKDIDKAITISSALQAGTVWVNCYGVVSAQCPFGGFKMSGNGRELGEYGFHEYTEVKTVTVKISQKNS
Tau fluor cs – counter-screen for tau fibril formation inhibitors | AID 1463 | 280,000 tested, 0.93% active | tau K18 P301L Alexa594 fluorescence, heparin fibrillization | Potency, µM (series often up to 57.7 µM), without a hit: top-dose activity change, negative = decrease; note: nearly all actives have a fitted effect of over 55% in size
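Human tau K18 P301L (15 uM unlabeled, 0.24 uM Alexa 594-labeled) in 100 mM sodium acetate pH 7 with 20 uM heparin, 6 hr at 37 C. ThT 30 uM added, 1 hr ambient; Alexa 594 FP and total fluorescence read at 555/632 nm.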
Tau fibril ThT – blocks human tau fibril formation measured by thioflavin T. Potency, µM (highest dose often 57.4 µM), for the others: at the highest dose activity, negative = inhibition, usual class: inhibitors. recombinant tau K18 P301L (four-repeat tau fragment), heparin-induced fibrillization, ThT fluorescence. P10636. AID 1460. 270,000 tested, 2.1% active; note: nearly all actives have a fitted effect of over 55% in size
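Tau K18 P301L fragment (15 uM unlabeled plus 0.24 uM Alexa 594-labeled) in 100 mM sodium acetate pH 7 with compound, fibrillization induced by 20 uM heparin for 6 hr at 37 C. Thioflavin T (30 uM) added, fluorescence read after 1 hr (ex 450, em 510 nm).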
HPGD block – HPGD (human) dehydrogenase inhibition | P15428 | purified HPGD, NADH fluorescence kinetic, PGE2 substrate | Potency, µM, for the others: top-dose activity change, negative = inhibition, usual class: inhibitors | 150,000 tested, 4.3% active; active = well fitted inhibition curve with a large enough effect, not every such curve was filed as active; inconclusive = small, poorly fitted or top-dose-only effect, or another doubt; inactive = no such curve, though single readings can be large or run the other way
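20 nM HPGD preincubated 15 min at room temperature with compound in 50 mM Tris-HCl pH 8, 0.01% Tween 20. Started with 1 mM NAD+ and 30 uM prostaglandin E2; NADH fluorescence (360/450 nm) read 5 times over 30-s intervals, last minus first.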
NPSR antagonist – neuropeptide S receptor (human) antagonism, cAMP. Q6W5P4. CHO-NPSR cells, cAMP TR-FRET, antagonist mode. Potency, µM (highest dose often 38.3 µM), without a hit: at the highest dose activity change, negative = inhibition, hits mostly inhibitors. 220,000 tested, 1% active; note: nearly all actives have a fitted effect of over 50% in size
* hit, by the source's call; u = inconclusive; x = no result shown; [ ] = remark or other dose. Unless noted, calls come from the whole dose curve; as a rule, active = well fitted curve in the direction sought with a large enough effect; inconclusive = small, poorly fitted or top-dose-only effect, or another doubt; inactive = no such curve, though single readings can be large; an effect the other way counts as inactive or inconclusive. Unless noted, % is set by controls: 0 for no effect and ±100 for the full control effect; potency is the fitted concentration of half-maximal effect.

SMILES	Tau fibril FP	ALDH1A1 block	Tau fluor cs	Tau fibril ThT	HPGD block	NPSR antagonist
Cc1cc(NC(=O)CSc2nnnn2Cc2ccccc2)no1	6%	32µM*	-2%	-8%	2%	-5%[46.1 µM]
CCOc1ccccc1C(=O)NC(C(=O)NCc1ccccc1OC)C(C)C (stereo not drawn)	5%	5%	-6%	-4%	x	-18%
Oc1ccccc1Nc1nc(NCc2ccccc2)c2ccccc2n1	9%	-8%	16µM*[quencher]	-19%	x	u
Cc1ccc2c(c1)c1c(c(=O)n(-c3ccccc3)c(=O)n1CC(=O)NCCC1=CCCCC1)n2C	-9%	x	4%	13%	x	x
COc1cccc(Nc2ncc3nc(CCc4ccccc4)c(=O)n(C4CC4)c3n2)c1	x	-1%	x	x	-5%	x
CC(=O)Nc1ccc(C)c([N+](=O)[O-])c1	6%	-5%	-1%	-2%	x	-7%
CCOc1ccc(C(=O)Cc2ccc3oc(C(=O)O)cc3c2)c(O)c1	3%	u	0%	-2%	7.9µM*	-6%[46.1 µM]
O=C(c1csc(Nc2cccc3ccccc23)n1)N1CCCC1	-1%	x	-16%	u	x	1%
CCOCCCn1c(=N)c(C(=O)NC2CCCC2)cc2c(=O)n3cccc(C)c3nc21	-2%	x	3%	-3%	x	x
COc1ccc(OC)c2c(=S)c3ccccc3[nH]c12	7.9µM*	1.6µM*	11µM*[quencher]	4µM*	5µM*	x
CCN1C(=O)/C(=C/N2CCc3ccccc3C2)SC1=S	6%	x	u	u	x	-11%
Cc1ccc(C)n1-c1c(C(=O)NCCCN2CCN(c3ccc(F)cc3)CC2)sc2ncccc12	u	x	-29%	u	x	x
CCn1c(-c2csc(C(C)C)c2)n[nH]c1=S	9%	16µM*	-8%	u	u	7%
Cc1ccc2nc3ccc(N4CCCCCCC4)nn3c(=O)c2c1	9%	10µM*	-7%	-20%	-27%	u
O=C(CSc1nnc2ccccn12)Nc1ccccc1C(=O)NC1CC1	-8%	u	7%	12%	-26%	-9%[46.1 µM]
OCCN(CCO)c1ccc(C(c2ccccc2Cl)c2ccc(N(CCO)CCO)cc2Cl)c(Cl)c1	17%	2%	11µM*[quencher]	u	x	-27%[46.1 µM]
Cc1ccc(NC(=O)CNC2CCS(=O)(=O)C2)cc1C (stereo not drawn)	-6%	16µM*	1%	6%	x	9%
COc1ccc(OC)c(-c2csc(NC(=O)CSc3ccc([N+](=O)[O-])cc3)n2)c1	-4%	u	11µM*[quencher]	u	-13%	-20%
Cc1nn(C)c(C)c1NC(=O)CSc1nc(C2CC2)nc2c1cnn2-c1ccccc1	-1%	-8%	4%	-10%	-24%	-4%[46.1 µM]
CCCCC(CCC(=O)O)(C(=O)OCC)c1csc(Nc2ccc(C)cc2)n1 (stereo not drawn)	-2%	4%	-7%	-7%	x	4%
O=c1c(-c2ccccc2)coc2cc(O)cc(O)c12	u	11µM*	u	-101%	6.3µM*	x
O=[N+]([O-])c1ccc(Cl)cc1N1CCCCC1	-5%	18µM*	-6%	-5%	x	2%
COc1ccc(/C=C(/C#N)S(=O)(=O)c2ccc(C)cc2)cc1	-14%	-4%	-17%	-21%	25µM*	-13%[46.1 µM]
Cc1ccccc1OCCNC(=O)c1ccc2ccccc2n1	2%	5%	-2%	u	-23%	5%
Cc1csc(NC(=O)CSc2nnc(NC(=O)COc3ccc(Cl)cc3)s2)n1	0%	u	-3%	-5%	-14%	9%
SMILES	Tau fibril FP	ALDH1A1 block	Tau fluor cs	Tau fibril ThT	HPGD block	NPSR antagonist
N#Cc1ccccc1Cn1c(SCC(=O)Nc2ccc(F)cc2)nc2ccccc21	u	x	-30%	5%	x	x
O=c1c2c(n3cnnc3n1-c1ccccc1)-c1ccccc1CC21CCCCC1	3%	20µM*	-9%	-15%	-17%	-18%[46.1 µM]
COc1ccc2nc(NC(=O)c3nc(SC(C)C)ncc3Cl)sc2c1	-8%	x	-10%	-10%	x	x
Cc1ccc(C(=O)Nc2nc3ccccc3c(=O)s2)cc1	-5%	u	-1%	-17%	-16%	u
Cc1cccc(NC(=S)NNC(=O)c2cccc([N+](=O)[O-])c2)c1	10%	x	-23%	u	x	23%
CCCCN=C(NNc1ccc(Br)cc1)C(=O)OCC	4%	14µM*	3%	4%	-27%	-17%
O=C(O)c1ccc(N/N=C2/CCCc3ccccc32)cc1	3%	x	-8%	u	x	11%
O=C(Cn1c(=O)n(Cc2ccco2)c(=O)c2c3c(sc21)CCCC3)Nc1ccccc1	-15%	u	u	-1%	-11%	-23%[46.1 µM]
O=c1c(/C=N/Nc2ccccc2)c(Sc2nnnn2-c2ccccc2)nc2ccccn12	u	2%	u	u	-4%	-5%[46.1 µM]
COc1c(C)cc(S(=O)(=O)Nc2cccc(-c3ccc(N4CCOCC4)nn3)c2)c(C)c1C	-1%	x	-29%	-7%	x	x
COc1ccccc1-n1nnnc1SCC(=O)Nc1ccccn1	u	0.63µM*	-8%	6%	-15%	-2%[46.1 µM]
O=C(Nc1ccc(F)cc1)c1ccc2c(=O)n3c(nc2c1)CCCCC3	-7%	x	-7%	2%	x	x
O=C(c1cc2ccccc2c(=O)o1)N1CCc2ccccc2C1	7%	2%	0%	4%	25µM*	-13%[46.1 µM]
CC(=O)c1cccc(NC(=O)CSc2nnc3ccc(-c4ccc(Br)cc4)nn23)c1	u	x	-17%	-9%	x	x
O=C(OC(C(=O)Nc1ccc(Cl)cc1C(F)(F)F)c1ccccc1)c1c(Cl)cccc1Cl (stereo not drawn)	-6%	3.2µM*	-17%	-11%	-8%	-57%
COc1ccc(NC2=C(NCCO)C(=O)c3ccccc3C2=O)cc1	u	11µM*	u	13µM*	-18%	-31%
NNC(=O)c1ccc2ccccc2n1	1%	7.9µM*	-5%	u	x	-4%
COc1ccc(NC(=O)c2c(NCc3sccc3C)sc3c2CCCCC3)c(OC)c1	u	x	u	28µM*	x	x
Cn1c(SCc2cccc(F)c2)nnc1-c1cnccn1	0%	x	-5%	-8%	x	6%
C/C(=C1/SC(=S)N(CCC(=O)O)C1=O)c1ccc(O)cc1	-8%	u	0%	u	18µM*	-6%[46.1 µM]
Cc1sc2ncnc(SCC(=O)NC(=O)NCc3ccco3)c2c1C	5%	-5%	1%	-12%	u	-26%[46.1 µM]
O=C(c1ccco1)N1CCN(C(=O)c2ccc(COc3ccc4c(c3)CCC4)o2)CC1	-5%	28µM*	-4%	u	28µM*	-18%[46.1 µM]
